Each structure is given as a SMILES string. Inconclusive results are not listed. Activity calls are given as the source filed them. The calls were made as follows: active = hit-call score of the fitted dose curve at least 0.9, where 1 is the maximum; inconclusive = response in the unintended direction; inactive = score below 0.9.

Read-out in this assay: sulfotransferase (SULT2A), SULT2A1 (gene 6822)
The experiment in a line: CLD_SULT2A_24hr: CellzDirect (CLD) Gene Expression Assay for sulfotransferase (SULT2A) at 24 hours (AID 2283694).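 As to AC50: potency for increased SULT2A1 mRNA level as induction over DMSO baseline.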 Here is the method:
CLD_24hr is a cell-based, multiplexed-readout assay that uses hepatocyte, a human liver primary cell, with measurements taken at 24 hours after chemical dosing in a 96-well plate.CLD_SULT2A_24hr is one of 16 assay component(s) measured or calculated from the CLD_24hr assay. It is designed to make measurements of mRNA induction, a form of inducible reporter, as detected with chemiluminescence signals by Quantitative Nuclease Protection Assay (qNPA) technology.Data from the assay component CLD_SULT2A_24hr was analyzed at the endpoint, CLD_SULT2A_24hr, in the positive analysis fitting direction relative to DMSO as the negative control and baseline of activity. Using a type of inducible reporter, gain-of-signal activity can be used to understand changes in the reporter gene as they relate to the gene SULT2A1. Furthermore, this assay endpoint can be referred to as a primary readout. To generalize the intended target to other relatable targets, this assay endpoint is annotated to the transferase intended target family, where subfamily is sulfotransferase.
Human hepatocyte cultures were treated daily for two consecutive days with fresh dosing solutions containing appropriate concentrations of the 320 ToxCast chemicals (chemical identities were blinded to CellzDirect and other ToxCast collaborators), vehicle control (0.2% DMSO), and positive control inducers as summarized in Table 1. Due to the large number of treatment groups and chemicals examined, the ToxCast chemicals were divided into two groups (spanning two independent cultures of hepatocytes from separate donor preparations (Hu778: ToxCast plates 1 and 2; Hu776: ToxCast plates 3 and 4). Each preparation of human hepatocyte cultures was treated with respective vehicle control, medium only control, set of six positive controls/reference chemicals for the five hepatic receptor pathways, and a subset of eight of the ToxCast chemicals (indoxacarb, pyrithiobac-sodium, norflurazon, cyhalofop-butyl, methomyl, thiram, acetochlor, and propiconazole). These replicate data, coupled with internal replicates designed within the blinded ToxCast chemical library, provided additional data to evaluate interindividual differences between hepatocyte preparations and their potential impact on chemical profiles.Cell morphology and integrity were evaluated using phase-contrast microscopy as an indicator of hepatocyte cell health (Tyson & Green, 1987). Cultures for each treatment group (i.e., media, vehicle [0.2% DMSO], positive control inducers [multiple concentrations], and the ToxCast chemicals [multiple concentrations]) were observed and cell morphology was assessed relative to vehicle control cultures at each harvest time point (0, 6, 24, or 48 h). […] Images were evaluated at the conclusion of the study to assess changes in cell integrity and account for the effects of chemical exposure on uncharacteristic changes in concentration-dependent gene expression profiles. The results from these determinations of apparent cytotoxicity were annotated (yes/no) alongside the corresponding qNPA data for reference.At the conclusion of each treatment period, hepatocyte cultures (96-well) were washed with 1 volume of HBSS, lysed by addition of 25 ul ArrayPlate lysis buffer (HTG, Tucson, AZ), and 70 ul/well of Denaturation Oil, denatured by incubation at 95C for 10 min, and frozen at approximately -70C until analysis by nuclease protection assay (qNPA) (Roberts et al., 2007). For qNPA analysis, cell lysates were thawed at 50C for approximately 30 min, qNPA probes were added, and samples were incubated at 95C for 10 min to begin the detection process by denaturing the target RNA, dissociating the duplexes and secondary structure hybridization. At the conclusion of the hybridization period, S1 nuclease reagent was added to each sample to digest all nonprotected nucleotides at 50C for 60-90 min. […]
For `CC(C)(C)C(O)/C(=C\c1ccc(Cl)cc1Cl)n1cncn1` (configuration not stated), the molecule was called inactive.
Turning to `COC(=O)c1ccccc1S(=O)(=O)NC(=O)Nc1nc(C)nc(OC)n1`, the outcome was inactive.
On to `O=S(=O)(O)C(F)(F)C(F)(F)C(F)(F)C(F)(F)C(F)(F)C(F)(F)C(F)(F)C(F)(F)F`, for which the outcome was inactive.
`Clc1ccccc1-c1nnc(-c2ccccc2Cl)nn1`: the AC50 is 0.852 µM (active).
Take `C#CCN1C(=O)COc2cc(F)c(N3C(=O)C4=C(CCCC4)C3=O)cc21`: the molecule was classed as inactive.
Still for that read-out and setting: then `Oc1cc(Cl)ccc1Oc1ccc(Cl)cc1Cl`, with “inactive”; and `O=[N+]([O-])/N=C1\NCCN1Cc1ccc(Cl)nc1`, with “inactive”; and `CCC(C)(NC(=O)c1cc(Cl)c(C)c(Cl)c1)C(=O)CCl` (configuration not stated), with “inactive”.
Still for that read-out and setting: in the case of `CNC(=O)/C=C(\C)OP(=O)(OC)OC` it was “inactive”; in that of `CCC(C)Nc1c([N+](=O)[O-])cc(C(C)(C)C)cc1[N+](=O)[O-]` (configuration not stated), “inactive”; in that of `COc1cc(OC)nc(NC(=O)NS(=O)(=O)c2cc(NC=O)ccc2C(=O)N(C)C)n1`, “inactive”.
Turning to `COP(=S)(OC)Oc1ccc([N+](=O)[O-])cc1`, the molecule was classed as inactive.
As for `CCOC1Oc2ccc(OS(C)(=O)=O)cc2C1(C)C` (configuration not stated), the molecule was classed as inactive.
Regarding `COC(=O)c1ccccc1S(=O)(=O)NC(=O)N(C)c1nc(C)nc(OC)n1`, the call was inactive.
The same measure, in the same setting: in the case of `CCOCN(C(=O)CCl)c1c(C)cccc1CC` it was “inactive”; in that of `COc1nn(CSP(=S)(OC)OC)c(=O)s1`, “inactive”; in that of `CC(C)N(C(=O)COc1nnc(C(F)(F)F)s1)c1ccc(F)cc1`, “inactive”.
With `N#CN`, the call was inactive.
Still for that read-out and setting: in the case of `CCCN(CCC)c1c([N+](=O)[O-])cc(C(F)(F)F)cc1[N+](=O)[O-]` it was “inactive”; in that of `O=C(NC(=O)c1c(F)cccc1F)Nc1ccc(OC(F)(F)C(F)OC(F)(F)F)c(Cl)c1` (configuration not stated), “inactive”; in that of `CC(C)(C)C(O)C(Oc1ccc(Cl)cc1)n1cncn1` (configuration not stated), “inactive”.
As to `ClC1C(Cl)C(Cl)C(Cl)C(Cl)C1Cl` (configuration not stated), the outcome was inactive.
Still for that read-out and setting: then `O=C(O)CCCOc1ccc(Cl)cc1Cl`, with “inactive”; and `CNC(=O)CSP(=S)(OC)OC`, with “inactive”; and `O=C(O)C(F)(F)C(F)(F)C(F)(F)C(F)(F)C(F)(F)C(F)(F)C(F)(F)F`, with “inactive”.
On the same count and under the same terms, in the case of `COP(=O)(OC)OC=C(Cl)Cl` it was “inactive”; in that of `CCS(=O)(=O)c1cccnc1S(=O)(=O)NC(=O)Nc1nc(OC)cc(OC)n1`, “inactive”.
Turning to `CC[C@H](C)[C@H]1O[C@]2(C=C[C@@H]1C)C[C@@H]1C[C@@H](C/C=C(\C)[C@@H](O[C@H]3C[C@H](OC)[C@@H](O[C@H]4C[C@H](OC)[C@@H](O)[C@H](C)O4)[C@H](C)O3)[C@@H](C)/C=C/C=C3\CO[C@@H]4[C@H](O)C(C)=C[C@@H](C(=O)O1)[C@]34O)O2` (tested in a mixture with another compound), the AC50 is 12.3 µM (active).
As for `CCc1ccc(C(=O)NN(C(=O)c2cc(C)cc(C)c2)C(C)(C)C)cc1`, the call was inactive.
Turning to `C[C@H]1[C@H](c2ccc(Cl)cc2)SC(=O)N1C(=O)NC1CCCCC1`, the molecule was classed as inactive.
The same measure, in the same setting: in the case of `Cc1cc(C)nc(NC(=O)NS(=O)(=O)c2ccccc2C(=O)OC2COC2)n1` it was “inactive”; in that of `CC(C)OC(=O)Nc1cccc(Cl)c1`, “inactive”.

The values are drawn from PubChem BioAssay (EPA / NIEHS).
